# ± gives the standard deviation of the averaged measurements. In all, about 33,000 sequences were measured (“E-score (rank enrichment, -0.5 to 0.5)”: median about -0.0068, highest 2% from about 0.24 on). Shown is part of a subset that was picked to be rich in the highest values.
# Test system: muMax20 (Max(13-93) K31hArg/K57hArg, M65Nle)
# Assay: PBM 8-mer E-score (E-score (rank enrichment, -0.5 to 0.5)); higher = stronger preferential binding
# Procedure: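 Protein binding microarray (universal PBM chip covering all 10-mers in fixed probe flanks) with chemically synthesized human Max(13-93) bHLH-LZ analogs (not full-length Max) bearing noncanonical residues (hArg, Tha, Aib, Nle at 65) and aromatic Cys staples. Read-out per 8-mer (and its reverse complement): E-score (rank-based enrichment, -0.5 to 0.5) and Z-score of median probe intensity.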
row,Sequence,PBM 8-mer E-score
1,ATTATACG,0.0459 ± 0.063
2,AAAAATGG,0.153 ± 0.002
3,CTCTCCCA,0.00928 ± 0.07
4,CGTCGGAG,-0.1482 ± 0.0013
5,CCGTGACA,0.0799 ± 0.03
6,CCACGCGG,0.416 ± 0.005
7,ATGCAACG,0.251 ± 0.079
8,AAATATTG,0.138 ± 0.0027
9,ACCCCCAA,-0.14 ± 0.0093
10,ATATAATG,0.2202 ± 0.001
11,ATATAAAT,0.308 ± 0.0047
12,ATAGTTAG,0.0831 ± 0.052
13,AATATTTA,0.287 ± 0.011
14,AAATACTA,0.193 ± 0.081
15,ATGAATAC,0.248 ± 0.057
16,AGTACACA,0.22 ± 0.037
17,CTCTTCGA,0.0225 ± 0.082
18,GGTGTGTA,0.159 ± 0.11
19,GGATAGAA,0.123 ± 0.013
20,AACACGTG,0.481 ± 0.017
21,CTAATATC,0.214 ± 0.06
22,AGTATAAC,0.097 ± 0.009
23,GGTGGTAA,0.0953 ± 0.084

row,Sequence,PBM 8-mer E-score
1,CCAAATAC,0.13 ± 0.031
2,GTGTACAA,0.1868 ± 0.0017
3,TAGAAGAA,-0.0576 ± 0.025
4,ATCCAGAT,0.0236 ± 0.27
5,ACTAATAC,0.158 ± 0.089
6,AATGCATT,0.348 ± 0.072
7,ATAAACAA,0.27 ± 0.049
8,AACACGCG,0.202 ± 0.042
9,CAAATACC,0.0739 ± 0.027
10,TAGATCTA,0.0708 ± 0.14
11,TGTTATAA,0.279 ± 0.056
12,CATGTTTC,0.143 ± 0.045
13,GGCGTACA,-0.082 ± 0.02
14,GAATAACA,0.175 ± 0.11
15,AAATATAT,0.2435 ± 0.0013
16,CAAGAAAA,0.0576 ± 0.13
17,AATAATTA,0.26 ± 0.072
18,CAACCGAC,0.0428 ± 0.061
19,AACATATG,0.136 ± 0.027
20,CGTGAATC,-0.00172 ± 0.048
21,AGTATATG,0.145 ± 0.017
22,ATACGTAC,0.188 ± 0.074
23,ATGTTGTG,0.145 ± 0.062

row,Sequence,PBM 8-mer E-score
1,GCCCCTGA,-0.179 ± 0.034
2,AAACATAG,0.126 ± 0.018
3,CGCCGCTA,-0.204 ± 0.0029
4,CCATAGCA,0.0753 ± 0.09
5,CAGCCGTA,-0.128 ± 0.029
6,GGTAAACA,0.163 ± 0.037
7,CGTTATAG,0.262 ± 0.046
8,ACCCGCCC,0.172 ± 0.024
9,CTGAATAC,-0.0332 ± 0.1
10,TCGAGAGA,-0.0503 ± 0.027
11,CGGTCCTA,-0.17 ± 0.11
12,GACGTGCC,-0.0314 ± 0.077
13,CAAATGGA,-0.0819 ± 0.12
14,CGGCCAAA,-0.227 ± 0.024
15,AGGCGCGG,-0.125 ± 0.07
16,AGGAAGTG,-0.0996 ± 0.0079
17,ATAATGAC,0.122 ± 0.01
18,ATAAGAGG,0.0841 ± 0.026
19,AAACTATA,0.192 ± 0.05
20,ACAATCAC,0.228 ± 0.053
21,AATCAGCC,-0.00374 ± 0.048
22,ATTATGTA,0.247 ± 0.0099
23,GCATTGCA,0.14 ± 0.028

row,Sequence,PBM 8-mer E-score
1,CTGTAGGC,-0.151 ± 0.011
2,GTGCCCTA,-0.0334 ± 0.02
3,GGTCGGCA,-0.172 ± 0.038
4,TGAGCGCA,-0.0144 ± 0.0021
5,AACATACC,0.0171 ± 0.02
6,GTGACACA,0.0546 ± 0.001
7,AGACGGGA,-0.0877 ± 0.053
8,CGCGTGAC,0.268 ± 0.12
9,CCTCCTAA,0.0365 ± 0.0066
10,TATTAACA,0.128 ± 0.13
11,AGGTCTGA,-0.112 ± 0.11
12,GGCACGAC,0.0476 ± 0.078
13,AATTATTG,0.191 ± 0.012
14,ACAAAAAT,0.241 ± 0.05
15,AGTGTCCC,-0.0112 ± 0.012
16,AATACAAA,0.343 ± 0.042
17,ACATGGTC,0.245 ± 0.08
18,ATTACTAG,-0.00293 ± 0.05
19,TCACGTGA,0.442 ± 0.044
20,AAAGCTGA,0.275 ± 0.086
21,ACTATATC,0.273 ± 0.02
22,ATATAAGA,0.262 ± 0.064
23,AATTAATG,0.139 ± 0.05

row,Sequence,PBM 8-mer E-score
1,AACGTGAG,0.0485 ± 0.088
2,AACTTCGA,0.0671 ± 0.04
3,ACACATTC,-0.0504 ± 0.14
4,AGTGGCCC,-0.0606 ± 0.016
5,ATAGCGCG,0.0731 ± 0.084
6,CAGTCACC,-0.064 ± 0.14
7,AGCTAGAA,-0.0154 ± 0.041
8,AGTATTAG,0.0793 ± 0.032
9,ATTAACTC,0.173 ± 0.0096
10,TCGGCCAA,-0.181 ± 0.076
11,ATAGCTGG,-0.243 ± 0.062
12,CATGCGTA,0.259 ± 0.15
13,CTAGCCAG,-0.0885 ± 0.015
14,GATACGCC,-0.108 ± 0.043
15,ATCTGTAC,0.157 ± 0.1
16,ATACATAC,0.169 ± 0.017
17,CTATTAAA,0.159 ± 0.025
18,GCCGCCCA,-0.267 ± 0.094
19,CCCGCAGC,-0.278 ± 0.086
